Measured values as given in PubChem BioAssay AID1159580 (chemical genetic matrix, 2015).
Values joined by “and” are separate entries in the source; they are usually repeats but may differ in a detail not shown here. Equal values may be shown once. Among all 5,500 compounds or so, about 2,000 (36%) were called active. Inconclusive results (about 18%) are left out. No stated cut-off is given here; in the data, active means normalized growth mostly below about 0.91 (no sharp cut-off); inconclusive means no clear call, values can overlap the other calls; inactive means mostly above about 0.92. The list shows a part of the results.

Experiment: chemical genetic growth profiling, strain panel (AID 1159580);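 further: tested at 20 µM; growth read once vehicle control cultures reached saturation at 30 °C; 1 = growth at the plate median or of vehicle wells; lower values mean less growth of the strain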
Settings: S. cerevisiae deletion strains, growth OD
[1] = locus YDR150W, strain NUM1, hits give low values
[2] = locus YMR307W, strain GAS1, hits give low values
[3] = locus YNL128W, strain TEP1, hits give low values

Measured: normalized growth

CC(=O)O[C@H]1C[C@@H](OC(C)=O)C(C)(C)C2C[C@@H](OC(C)=O)[C@]3(C)C(CC[C@@]4(C)[C@H](c5ccoc5)C(=O)[C@H]5O[C@]543)[C@]21C (stereo partly specified)
inactive: locus YAL021C, strain ccr4, hits give low values 0.992 | locus YAL026C, strain drs2, hits give low values 0.991 | locus YAL030W, strain snc1, hits give low values 0.99 | locus YBL061C, strain skt5, hits give low values 1 | locus YBR009C, strain hhf1, hits give low values 1 | locus YBR021W, strain FUR4, hits give low values 0.966 | locus YBR023C, strain chs3, hits give low values 1.01 | locus YBR171W, strain sec66, hits give low values 1 | locus YBR229C, strain ROT2, hits give low values 1.01 | locus YBR231C, strain swc5, hits give low values 1 | locus YBR279W, strain paf1, hits give low values 1 | locus YCL011C, strain gbp2, hits give low values 1.01 | locus YCL016C, strain dcc1, hits give low values 0.998 | locus YCL029C, strain bik1, hits give low values 1.01 | locus YCL061C, strain MRC1, hits give low values 0.997 | locus YCL069W, strain vba3, hits give low values 1 | locus YCR088W, strain abp1, hits give low values 0.995 | locus YDL005C, strain med2, hits give low values 0.986 | locus YDL035C, strain GPR1, hits give low values 0.969 | locus YDL040C, strain nat1, hits give low values 0.995 | locus YDL074C, strain BRE1, hits give low values 0.975 | locus YDL101C, strain DUN1, hits give low values 1.02 | locus YDL134C, strain PPH21, hits give low values 1.02 | locus YDL185W, strain tfp1, hits give low values 1.02 | locus YDL192W, strain arf1, hits give low values 1.01 | locus YDR001C, strain nth1, hits give low values 0.981 | locus YDR069C, strain doa4, hits give low values 0.993 | locus YDR101C, strain arx1, hits give low values 0.994 | locus YDR137W, strain rgp1, hits give low values 0.935 | [1] 1.02 | locus YDR159W, strain sac3, hits give low values 1.02 | locus YDR162C, strain NBP2, hits give low values 0.987 | locus YDR195W, strain ref2 0.985 | locus YDR297W, strain sur2, hits give low values 0.996 | locus YDR318W, strain mcm21, hits give low values 1.01 | locus YDR334W, strain swr1, hits give low values 0.991 | locus YDR335W, strain msn5, hits give low values 0.994 | locus YDR388W, hits give low values 1.04 | locus YDR392W, strain spt3, hits give low values 1.02 | locus YDR502C, strain sam2, hits give low values 1.02 | locus YEL003W, strain gim4, hits give low values 1 | locus YEL037C, strain rad23, hits give low values 1 | locus YEL061C, strain CIN8 (second series), hits give low values 0.995 | locus YEL061C, strain CIN8, hits give low values 1.01 | locus YER015W, strain faa2, hits give low values 1.01 | locus YER016W, strain bim1, hits give low values 0.997 | locus YER110C, hits give low values 1.03 | locus YER111C, strain swi4, hits give low values 1 | locus YER155C, strain BEM2 (second series), hits give low values 0.998 | locus YER155C, strain BEM2, hits give low values 1.02 | locus YER167W, strain BCK2, hits give low values 1.01 | locus YFR010W, strain ubp6, hits give low values 0.989 | locus YGL078C, strain dbp3, hits give low values 1 | locus YGL086W, strain mad1, hits give low values 1.01 | locus YGL167C, strain pmr1, hits give low values 1 | locus YGL173C, strain kem1, hits give low values 1.01 | locus YGL227W, strain vid30, hits give low values 0.996 | locus YGL240W, strain doc1, hits give low values 1.01 | locus YGL248W, strain PDE1, hits give low values 1.02 | locus YGL253W, strain hxk2, hits give low values 1 | locus YGR135W, strain pre9, hits give low values 1.05 | locus YGR252W, strain gcn5, hits give low values 0.996 | locus YHR013C, strain ard1, hits give low values 1.01 | locus YHR027C, strain rpn1, hits give low values 0.99 | locus YHR030C, strain SLT2, hits give low values 1.01 and 0.945 | locus YHR079C, strain IRE1 (second series), hits give low values 1.03 | locus YHR079C, strain IRE1, hits give low values 0.925 | locus YHR094C, strain hxt1, hits give low values 1.03 | locus YHR129C, strain ARP1, hits give low values 1.02 | locus YHR142W, strain chs7, hits give low values 1 | locus YHR200W, strain rpn10, hits give low values 1.02 | locus YIL066C, strain RNR3, hits give low values 0.98 | locus YIL073C, strain SPO22, hits give low values 1.01 | locus YIL125W, strain kgd1, hits give low values 1.01 | locus YIR030C, strain dcg1, hits give low values 1.02 | locus YJL092W, strain hpr5, hits give low values 1.01 | locus YJL095W, strain BCK1 (second series), hits give low values 1 | locus YJL095W, strain BCK1, hits give low values 1.03 and 0.969 | locus YJL115W, strain asf1, hits give low values 0.987 | locus YJL129C, strain trk1, hits give low values 0.973 | locus YJL134W, strain LCB3, hits give low values 1.02 | locus YJL154C, strain vps35, hits give low values 0.991 | locus YJL164C, strain tpk1, hits give low values 1 | locus YJL166W, strain qcr8, hits give low values 1.01 | locus YJL168C, strain set2, hits give low values 1.04 | locus YJL187C, strain SWE1 (second series), hits give low values 1.02 | locus YJL187C, strain SWE1, hits give low values 1 | locus YJR066W, strain TOR1, hits give low values 0.888 | locus YJR075W, strain HOC1, hits give low values 1.04 | locus YKL009W, strain mrt4, hits give low values 0.898 | locus YKL068W, hits give low values 1.02 | locus YKL085W, strain MDH1 (second series), hits give low values 1.01 | locus YKL085W, strain MDH1, hits give low values 1.01 | locus YKL160W, strain elf1, hits give low values 0.996 | locus YKL190W, strain CNB1, hits give low values 1.01 | locus YKR001C, strain vps1, hits give low values 0.993 | locus YKR026C, strain gcn3, hits give low values 0.997 | locus YKR091W, strain srl3, hits give low values 0.995 | locus YLL001W, strain dnm1, hits give low values 1 | locus YLL026W, hits give low values 1 | locus YLL041C, strain sdh2, hits give low values 0.994 | locus YLR027C, strain aat2, hits give low values 1.02 | locus YLR039C, strain RIC1, hits give low values 1.02 | locus YLR058C, strain SHM2, hits give low values 1.01 | locus YLR102C, strain apc9, hits give low values 1.02 | locus YLR113W, strain HOG1, hits give low values 1.03 | locus YLR221C, strain rsa3, hits give low values 1 | locus YLR258W, strain gsy2, hits give low values 0.995 | locus YLR262C, strain YPT6 (second series), hits give low values 0.95 | locus YLR268W, strain sec22, hits give low values 0.982 | locus YLR320W, strain mms22, hits give low values 1 | locus YLR330W, strain CHS5, hits give low values 1.02 | locus YLR342W, strain FKS1, hits give low values 1.01 | locus YLR357W, strain rsc2, hits give low values 1.01 | locus YLR370C, strain arc18, hits give low values 1 | locus YLR371W, strain rom2, hits give low values 1.03 | locus YLR384C, strain iki3, hits give low values 0.995 | locus YLR418C, strain cdc73, hits give low values 1.05 | locus YML016C, strain PPZ1, hits give low values 1.01 | locus YML032C, strain rad52, hits give low values 0.995 | locus YML120C, strain ndi1, hits give low values 1 | locus YML124C, strain tub3, hits give low values 1.02 | locus YMR058W, strain fet3, hits give low values 0.99 | locus YMR078C, strain ctf18, hits give low values 1.01 | locus YMR125W, strain sto1, hits give low values 0.978 | locus YMR129W, hits give low values 1 | locus YMR205C, strain PFK2, hits give low values 1.01 | locus YMR223W, strain ubp8, hits give low values 1.01 | locus YMR231W, strain pep5, hits give low values 0.978 | [2] 0.931 | locus YNL067W, strain RPL9B, hits give low values 1.04 | locus YNL071W, strain lat1, hits give low values 0.996 | [3] 0.991 | locus YNL153C, strain GIM3, hits give low values 1.02 | locus YNL183C, strain NPR1, hits give low values 0.904 | locus YNL209W, strain ssb2, hits give low values 1 | locus YNL233W, strain BNI4, hits give low values 0.973 | locus YNL248C, strain rpa49, hits give low values 0.969 | locus YNL250W, strain rad50, hits give low values 1.06 | locus YNL271C, strain bni1, hits give low values 1.01 | locus YNL298W, strain CLA4, hits give low values 1.01 | locus YNL307C, strain MCK1, hits give low values 1.02 | locus YNL322C, strain KRE1 (second series), hits give low values 1.01 | locus YNR049C, strain mso1, hits give low values 1.01 | locus YNR052C, strain pop2, hits give low values 1.02 | locus YOL006C, strain TOP1, hits give low values 0.962 | locus YOL012C, strain htz1 1.21 | locus YOL147C, strain pex11, hits give low values 1.03 | locus YOR001W, strain rrp6, hits give low values 0.985 | locus YOR061W, strain CKA2, hits give low values 0.998 | locus YOR069W, strain VPS5, hits give low values 1.02 | locus YOR070C, strain gyp1, hits give low values 1 | locus YOR080W, strain dia2, hits give low values 1.01 | locus YOR083W, strain WHI5, hits give low values 0.991 | locus YOR106W, strain vam3, hits give low values 0.985 | locus YOR136W, strain idh2, hits give low values 1.01 | locus YOR144C, strain elg1, hits give low values 1.02 | locus YOR184W, strain ser1, hits give low values 0.965 | locus YOR231W, strain MKK1, hits give low values 0.919 | locus YOR265W, strain rbl2, hits give low values 0.997 | locus YOR270C, strain vph1, hits give low values 0.875 | locus YOR290C, strain snf2, hits give low values 1 | locus YOR316C, strain cot1, hits give low values 1.02 | locus YPL051W, strain arl3, hits give low values 1.01 | locus YPL078C, strain atp4, hits give low values 0.991 | locus YPL106C, strain sse1, hits give low values 1.05 | locus YPL240C, strain hsp82, hits give low values 0.998 | locus YPL256C, strain CLN2, hits give low values 0.994 | locus YPR119W, strain clb2, hits give low values 1.02 | locus YPR141C, strain kar3, hits give low values 1.03 | locus YPR163C, strain tif3, hits give low values 1.02 | locus YPR167C, strain met16, hits give low values 1.01 | strain wtn01, hits give low values 0.987

COC(=O)c1c(-c2cc(OC)c(OC)c(OC)c2)c2ccc(OCc3ccccn3)cc2c(=O)n1-c1ccc(N)cc1
inactive: locus YAL013W, strain DEP1, hits give low values 1.02 | locus YAL040C, strain CLN3, hits give low values 1.01 | locus YCL061C, strain MRC1 (second series), hits give low values 0.999 | [1] 1.01 | locus YDR363W, strain ESC2, hits give low values 1.01 | locus YER002W, strain NOP16, hits give low values 1.03 | [2] 1.01 | [3] 1.02 | locus YNL175C, strain NOP13, hits give low values 1.03 | locus YNL197C, strain WHI3, hits give low values 1.04 | locus YNL224C, strain SQS1, hits give low values 1.04 | locus YOR083W, strain WHI5 (second series), hits give low values 1.01 | locus YPL055C, strain LGE1, hits give low values 1.02
